Test results as given in ChEMBL document CHEMBL1157539, “Thousands of chemical starting points for antimalarial lead identification” (Nature, 2010).

What was measured:
Format in all cases: functional
Plasmodium falciparum [1] = assay: GSK_TCMDC: Inhibition of Plasmodium falciparum 3D7 in whole red blood cells, using parasite LDH activity as an index of growth. Test compounds present at 2uM
Plasmodium falciparum [2] = assay: GSK_TCMDC: Inhibition of Plasmodium falciparum Dd2 in whole red blood cells, using parasite LDH activity as an index of growth. Test compounds present at 2uM
HepG2 = assay: GSK_TCMDC: Percent inhibition of human HepG2 cell line. Test compounds present at 10uM.

Compound	Inhibition (Plasmodium falciparum [1])	Inhibition (Plasmodium falciparum [2])	Inhibition (HepG2)
O=C(/C=C/c1ccc(-c2nc3cc(F)c(F)cc3[nH]2)cc1)NCc1ccc(Cl)c(Cl)c1	100%	24%	14%
CC(C)(C)OC(=O)/C=C(\C(=O)OCc1ccc([N+](=O)[O-])cc1)c1csc(NC(c2ccccc2)(c2ccccc2)c2ccccc2)n1	96%	97%	2%
COc1cc2nc(N3CCC(NC(=O)c4cccc(N(C)C)c4)CC3)nc(N)c2cc1OC.O=C(O)/C=C\C(=O)O	98%	0%	6%
Cl.O=C(CCc1ccccc1)N[C@H](Cc1c[nH]c2ccccc12)C(=O)N1CCC(NCc2ccc3c(c2)Cc2ccccc2-3)CC1	92%	8%	53%
CN(C)CCCc1cc(NC(=O)Nc2cccc(Cl)c2Cl)ccc1I.Cl	100%	45%	12%
Cc1[nH]c2c(NCc3ccc(F)cc3)nccc2c1C	83%	0%	63%
COc1ccc2ncc(Cl)c(CCN3CCC(NCc4ccc5c(n4)NC(=O)CO5)CC3)c2c1.Cl	92%	26%	25%
O=C(CCNc1ccnc(NCCc2ccccc2)n1)Nc1ccccc1.O=C(O)C(F)(F)F	89%	19%	7%
COc1ccc2nc(C)cc(N/N=C/C=C/c3ccccc3)c2c1	100%	100%	27%
CN1CCN(CCCN(Cc2ccc(-c3cccc(CNCc4ccc5c(c4)OCO5)c3)cc2)C(=O)NCCc2ccccc2)CC1.O=C(O)C(F)(F)F	98%	85%	36%
COc1ccc2nccc([C@@H](O)CN3CCC(NC(=O)Cn4nc(-c5ccc(C(F)(F)F)cc5)ccc4=O)CC3)c2c1	100%	90%	12%
CC(C)(CNCc1ccc(C(F)(F)F)cc1)c1nc(-c2ccnc(N)n2)c(-c2ccc(Cl)c(O)c2)[nH]1.Cl	100%	37%	32%
COc1cc(NC(=O)c2c(-c3c(F)cccc3Cl)noc2C)c(OC)cc1Cl	89%	17%	0%
CNCCNCc1ccc(-c2cccc(-c3nc4cc(F)ccc4[nH]3)c2)cc1.O=C(O)C(F)(F)F	93%	1%	10%
O=C(Nc1nc(-c2ccccn2)cs1)c1ccccc1COc1ccccc1	83%	42%	34%
O=C(Nc1ccc2ccccc2c1)N1CCC(NCc2cccc([N+](=O)[O-])c2)CC1.O=C(O)C(F)(F)F	98%	0%	0%
O=C(NC1CCCc2ccccc21)[C@@H]1CCCN1C(=O)c1ccc(O)c(-c2ccc(Cl)c(Cl)c2)c1 (stereo not given in full)	99%	99%	0%
CCNc1cc(C(=O)N[C@@H](Cc2ccccc2)[C@H](O)CNCc2cccc(-n3ccnc3)c2)cc(N2CCCC2=O)c1.O=C(O)C(F)(F)F	99%	96%	1%
FC(F)(F)Oc1cccc(CNc2noc(-c3sccc3Br)n2)c1	100%	97%	0%
COc1ccc(C2CCN(CCCCNC(=O)c3ccc(NC(=O)c4ccc(Cl)cc4)cc3)CC2)c(C)c1.Cl	98%	35%	22%
